Target: Interleukin-8 (IL8, CXCL8), C-terminal His-tagged (Homo sapiens, UniProt P10145 SEQ:1-72)
Experiment: competition; competition TR-FRET
Conditions: tags: C-terminal 6xHis (Sino Biological); ssRNA; 2'-F G, 2'-OMe A/C/U, 5' C6NH2, 3' idT
Description: Activity of each of these variants were tested using a time resolved competition TR-FRET assay in which the labeled parent Aptamer 3 was competed with increasing concentrations of unlabeled variants for binding to IL8 (FIG. 14). Briefly, 2-fold dilutions of thermally equilibrated aptamers were made in TR-FRET Buffer (50 mM MOPS, pH 7.4, 125 mM NaCl, 5 mM KCl, 50 μM CHAPS, 0.1 mg/mL BSA, 1 mM CaCl₂, and 1 mM MgCl₂). 5 μL of aptamer or control solution was added to 5 μl mix of 10 nM C-terminal His-tagged-IL8, 60 nM ALEXA FLUOR® 647-labeled Aptamer, and 5 nM anti-His-Eu (Perkin Elmer) in a black wall low volume 384 well plate (Greiner). For control, 5 μl of 1000-fold excess of unlabeled parent aptamer or 5 μl TR-FRET buffer alone was added to the mix of ALEXA FLUOR® 647-labeled aptamer, His-IL8, and anti-His-Eu. The plate was covered with a plate seal and subsequently incubated in the dark for 1 hour at room temperature. The plate was read on a Biotek CYTATION™ 5 plate reader. […]
To better understand the sequence requirements and confirm the stem structures of members of the Aptamer 8 family as determined from sequence covariation analysis from both the primary and secondary (degenerate) selections, a series of variants which included mutations and deletions to the predicted stems (Tables 45 and 46) were synthesized and screened. […]

Row | Sequence | binding signal
1 | CGGCGGGAAAUGUGAGAUGGGUUGCCG | ~2.5 fold worse than Aptamer 8
2 | CGGUGGGAAAUGUGAGAUGGGUUACCG | ~2.5 fold worse than Aptamer 8
